# Records with an inconclusive call do not appear. Values without a mark were called inactive. Calls of active or inactive are those of the source. Unless noted, calls follow the shape of the full dose curve.
# Test system: thyroid hormone receptor (rat, GH3 cells)
# Assay: qHTS assay to identify small molecule agonists of the thyroid receptor (TR) signaling pathway (AID 743066)
# Conditions: GH3.TRE-Luc cells, TR agonist luciferase, 24 h; series mostly up to 83.9 µM; activation: at the top concentration
# % is scaled to controls: 0 for no effect and ±100 for the full control effect.
SMILES,activation,Potency
C=C(C)C(=O)OCCCCCCCCCCCCCCCCCC,0.0623% [at 39.4 µM],–
CC(=O)N[C@@H](CCC(N)=O)C(=O)O,0.0472%,–
C#CC(C)(O)CC(C)C (configuration not stated),0.486%,–
CC(=O)OC(C)(C)C,0.985%,–
COC(=O)c1ccc(C(=O)OC)c(C(=O)OC)c1,0.301%,–
CC1=CC(=O)CCC1,2.47%,–
CCO[Si](CCCN=C=O)(OCC)OCC,0.234%,–
COCCOC(=O)CC#N,0.393%,–
Cc1nccn1CC1CCc2c(c3ccccc3n2C)C1=O (configuration not stated),–,inactive
C=CC(=O)OCCCCCC,0.592%,–
CC(C=O)Cc1ccc(C(C)C)cc1 (configuration not stated),-0.427%,–
CCCCN(CCO)CCO,1.1%,–
CCCCc1ccc(N)cc1,-1.76%,–
COc1cc(C(=O)N2CCOCC2)cc(OC)c1OC,–,inactive
CCc1cc(S(=O)(=O)O)c2cc(C(C)C)cccc1-2,-2.3%,–
Cc1cc(C)c(NC(=O)CN(CC(=O)O)CC(=O)O)c(C)c1Br,2.02%,–
CC(C)[N+](C)(C)CC(O)COc1cccc2ccccc12 (configuration not stated),-0.623%,–
COc1cccc(OC)c1,-1.86%,–

SMILES,activation,Potency
CCCCCCCCCCCCCCC,1.16%,–
COC(=O)CCCC(=O)O,-3.06%,–
NC(=O)c1ncn([C@@H]2O[C@H](CO)[C@@H](O)[C@H]2O)c1O,0.176%,–
COc1ccc(COC=O)cc1,0.132%,–
OCc1ccccn1,1.56%,–
Nc1ccc2cc(S(=O)(=O)O)ccc2c1,-1.35%,–
OCC(O)[C@@H](O)[C@H](O)[C@H](O)CO[C@H]1O[C@H](CO)[C@@H](O)[C@H](O)[C@H]1O (some centres not stated),-0.271%,–
CN(C)N=Nc1ccccc1,-0.735%,–
CC(O)CN(CCCN(C)C)CCCN(C)C (configuration not stated),0.911%,–
CCC(C)OC(=O)N1CCCCC1CCO (configuration not stated),2.13%,–
NS(=O)(=O)c1cc(C2(O)NC(=O)c3ccccc32)ccc1Cl (configuration not stated),0.475% [at 39.4 µM],–
N#CC1(O)CCCCC1,-0.0882% [at 95.2 µM],–
CC(C)CCCC(C)CCCC(C)CCCCC(C)CCCC(C)CCCC(C)C (configuration not stated),-0.0279%,–
CCCC=O,0.465%,–
CCCc1ccccc1O,0.4%,–
NC(=O)c1c(Cl)cccc1Cl,-0.0845%,–
CC/C=C\C#N,-0.0471%,–

# Target: Estrogen receptor (Homo sapiens) (UniProt P03372)
# Assay: qHTS assay to identify small molecule antagonists of the estrogen receptor alpha (ER-alpha) signaling pathway (AID 743069; active = well fitted curve in the direction sought with a large enough effect in the signal ratio in the repeat runs, not every such curve was filed as active; the % refers to the signal ratio)
# Conditions: HEK293 ER-alpha-UAS-bla, beta-lactamase ratio, antagonist mode; series mostly up to 69.4 µM; activity, negative = inhibition: at the top concentration
# Outline: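 HEK293 ER-alpha-UAS-bla GripTite cells, held overnight in 2% charcoal-stripped FBS, 5,000 cells/well, preincubated 4 h, then compound plus 17beta-estradiol for 18 h at 37C. Beta-lactamase read by LiveBLAzer B/G FRET substrate, 2 h at room temperature.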
# Sequence of Estrogen receptor (Homo sapiens) (P03372 whole entry, looked up): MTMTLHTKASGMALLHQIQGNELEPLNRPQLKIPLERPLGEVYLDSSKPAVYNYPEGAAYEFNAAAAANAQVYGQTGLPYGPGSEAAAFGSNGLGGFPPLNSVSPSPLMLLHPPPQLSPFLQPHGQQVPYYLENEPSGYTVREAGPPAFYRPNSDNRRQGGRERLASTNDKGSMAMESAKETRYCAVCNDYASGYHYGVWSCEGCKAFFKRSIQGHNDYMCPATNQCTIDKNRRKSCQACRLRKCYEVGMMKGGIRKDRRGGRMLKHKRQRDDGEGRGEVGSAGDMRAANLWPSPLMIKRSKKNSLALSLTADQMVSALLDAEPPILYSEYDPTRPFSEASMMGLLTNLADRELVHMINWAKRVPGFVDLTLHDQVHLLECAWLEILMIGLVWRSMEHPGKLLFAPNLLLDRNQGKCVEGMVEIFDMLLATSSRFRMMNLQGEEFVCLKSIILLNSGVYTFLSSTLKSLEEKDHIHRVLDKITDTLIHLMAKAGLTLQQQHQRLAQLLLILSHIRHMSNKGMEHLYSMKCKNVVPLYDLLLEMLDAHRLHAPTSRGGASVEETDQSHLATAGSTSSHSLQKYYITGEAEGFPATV
SMILES,"activity, negative = inhibition",Potency
C=C(C)C(=O)OCCCCCCCCCCCCCCCCCC,-12.3% [at 32.6 µM],–
CC(=O)N[C@@H](CCC(N)=O)C(=O)O,-14.4%,–
CC(=O)OC(C)(C)C,19.2%,–
COC(=O)c1ccc(C(=O)OC)c(C(=O)OC)c1,25.1%,–
CCO[Si](CCCN=C=O)(OCC)OCC,-21.6%,–
COCCOC(=O)CC#N,10.4%,–
Cc1nccn1CC1CCc2c(c3ccccc3n2C)C1=O (configuration not stated),–,inactive
C=C(C)[C@H]1CC=C(C)CC1,5.03%,–
CCCCN(CCO)CCO,13.8%,–
CCCCc1ccc(N)cc1,-10.5%,–
CCc1cc(S(=O)(=O)O)c2cc(C(C)C)cccc1-2,3.51%,–
CC(C)[N+](C)(C)CC(O)COc1cccc2ccccc12 (configuration not stated),5.05%,–
NC(=O)c1ncn([C@@H]2O[C@H](CO)[C@@H](O)[C@H]2O)c1O,-2.94%,–
COc1ccc(COC=O)cc1,-11.7%,–
Nc1ccc2cc(S(=O)(=O)O)ccc2c1,-14.5%,–
NC(=O)c1c(Cl)cccc1Cl,6.81%,–
CC/C=C\C#N,9.38%,–

# Test system: not listed separately
# Assay: qHTS assay to identify small molecule antagonists of the estrogen receptor alpha (ER-alpha) signaling pathway - cell viability counter screen (AID 743074);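 also: HEK293 cells carrying ER-alpha-UAS-bla reporter stimulated with 17beta-estradiol; nearly all actives have a fitted effect of over 45% in size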
# Conditions: ERalpha-bla HEK293 viability, CellTiter-Glo luminescence, 18 h; series mostly up to 69.4 µM; activity, negative = cytotoxicity: at the top concentration
SMILES,"activity, negative = cytotoxicity",outcome
CC(=O)N[C@@H](CCC(N)=O)C(=O)O,24.6%,–
C#CC(C)(O)CC(C)C (configuration not stated),-3.98%,–
CC(=O)OC(C)(C)C,-8.58%,–
COC(=O)c1ccc(C(=O)OC)c(C(=O)OC)c1,-18.4%,–
CC1=CC(=O)CCC1,21.6%,–
COCCOC(=O)CC#N,5.84%,–
Cc1nccn1CC1CCc2c(c3ccccc3n2C)C1=O (configuration not stated),–,inactive
C=CC(=O)OCCCCCC,8.19%,–
C=C(C)[C@H]1CC=C(C)CC1,13.6%,–
CC(C=O)Cc1ccc(C(C)C)cc1 (configuration not stated),19.8%,–
CCCCN(CCO)CCO,-6.65%,–
CCCCc1ccc(N)cc1,23.7%,–
COc1cc(C(=O)N2CCOCC2)cc(OC)c1OC,–,inactive
Cc1cc(C)c(NC(=O)CN(CC(=O)O)CC(=O)O)c(C)c1Br,14.4%,–
CC(C)[N+](C)(C)CC(O)COc1cccc2ccccc12 (configuration not stated),-13.7%,–
COc1cccc(OC)c1,-6.23%,–

SMILES,"activity, negative = cytotoxicity",outcome
COC(=O)CCCC(=O)O,15.8%,–
NC(=O)c1ncn([C@@H]2O[C@H](CO)[C@@H](O)[C@H]2O)c1O,13.7%,–
COc1ccc(COC=O)cc1,24.9%,–
OCc1ccccn1,-19.7%,–
Nc1ccc2cc(S(=O)(=O)O)ccc2c1,26.2%,–
OCC(O)[C@@H](O)[C@H](O)[C@H](O)CO[C@H]1O[C@H](CO)[C@@H](O)[C@H](O)[C@H]1O (some centres not stated),-18.9%,–
CN(C)N=Nc1ccccc1,-14.5%,–
CCC(C)OC(=O)N1CCCCC1CCO (configuration not stated),-4.57%,–
NS(=O)(=O)c1cc(C2(O)NC(=O)c3ccccc32)ccc1Cl (configuration not stated),4.11% [at 32.6 µM],–
N#CC1(O)CCCCC1,-10.1% [at 79.1 µM],–
CC(C)CCCC(C)CCCC(C)CCCCC(C)CCCC(C)CCCC(C)C (configuration not stated),12.1%,–
CCCC=O,-3.58%,–
CCCc1ccccc1O,-4.26%,–
NC(=O)c1c(Cl)cccc1Cl,-15.4%,–
CC/C=C\C#N,37.4%,–

# Target: Estrogen receptor (Homo sapiens) (UniProt P03372)
# Assay: qHTS assay to identify small molecule agonists of the estrogen receptor alpha (ER-alpha) signaling pathway (AID 743075)
# Conditions: HEK293 ER-alpha-UAS-bla, beta-lactamase FRET ratio, 18 h; series mostly up to 70.1 µM; activation: at the top concentration
SMILES,activation,Potency
C=C(C)C(=O)OCCCCCCCCCCCCCCCCCC,-1.8% [at 32.9 µM],–
CC(=O)N[C@@H](CCC(N)=O)C(=O)O,-2.38%,–
CC(=O)OC(C)(C)C,-1.96%,–
COC(=O)c1ccc(C(=O)OC)c(C(=O)OC)c1,-3.62%,–
CCO[Si](CCCN=C=O)(OCC)OCC,-0.896%,–
COCCOC(=O)CC#N,1.91%,–
Cc1nccn1CC1CCc2c(c3ccccc3n2C)C1=O (configuration not stated),–,inactive
C=C(C)[C@H]1CC=C(C)CC1,-1.57%,–
CCCCN(CCO)CCO,-2.35%,–
CCCCc1ccc(N)cc1,-1.08%,–
CCc1cc(S(=O)(=O)O)c2cc(C(C)C)cccc1-2,-1.74%,–
CC(C)[N+](C)(C)CC(O)COc1cccc2ccccc12 (configuration not stated),-2.36%,–
COC(=O)CCCC(=O)O,0.767%,–
NC(=O)c1ncn([C@@H]2O[C@H](CO)[C@@H](O)[C@H]2O)c1O,-2.48%,–
COc1ccc(COC=O)cc1,-0.91%,–
OCc1ccccn1,-1.81%,–
Nc1ccc2cc(S(=O)(=O)O)ccc2c1,-1.61%,–
NC(=O)c1c(Cl)cccc1Cl,-1.21%,–
CC/C=C\C#N,3.11%,–
